ChEMBL document CHEMBL3988442, “University of Dundee, Small-Polar-MMV Screening Library” (2021)
About 13,000 (27%) of roughly 48,000 compounds showed an effect of 50% or more. This is one part of the list.

What follows are molecules tested on Wolbachia pipientis (assay: Anti-Wolbachia Cell-Based Screen). Conditions: 5 µM.
Assay type: functional
Design: scale not given: in the data most compounds retested in dose-response had high values

Row | SMILES | Percent Effect [%]
1 | Cc1nc(C)c(Cc2nc(C3CC3)n[nH]2)c(=O)[nH]1 | -38.01
2 | O=C1CCCCN1Cc1cccc(NC(=O)N2CCSCC2)c1 | 7.58
3 | CC(C)(C)OC(=O)N1CCC(C(=O)NC2CCS(=O)(=O)C2)CC1 (stereo not drawn) | 6.733
4 | CN1CCN(C2CCN(CCOc3ccc(C#N)cc3)CC2)C1=O | 102.1
5 | CCn1nc(C)cc1C(=O)Nc1cc(F)ccc1OCC1CCCO1 (stereo not drawn) | -4.642
6 | CCn1cc(CN2CCCN(C(=O)CCc3cnn(C)c3)CC2)cn1 | 103.4
7 | c1nc(CCNc2nc(C3CC3)nc3c2CCNCC3)c[nH]1 | 9.275
8 | CC(=O)N1CC2(CCN(Cc3ccc(Cl)cc3)CC2)Cc2ccccc21 | 118.6
9 | O=C(O)C(F)(F)F.O=C(O)C(F)(F)F.c1ccc(OCc2nnc3n2CCN(Cc2ccco2)C3)nc1 | 6.411
10 | O=C(NCCc1nc(-c2cccnc2)no1)c1ccc(C2CCCO2)s1 (stereo not drawn) | 9.289
11 | CN(C)C(=O)C1(Oc2ccc(Cl)cc2)CCNCC1 | -10.8
12 | CCc1c(C)nc(C2CCCN2C(=O)c2cc(C)no2)nc1O (stereo not drawn) | 101.8
13 | CC(C)OCCS(=O)(=O)N1CCCC1c1cccc(N(C)C)c1 (stereo not drawn) | 4.069
14 | Cc1cc(CNC(=O)N2CCN(Cc3ccccc3)C[C@H]2C)on1 | -6.347
15 | CN(C1CCN(c2ccccn2)CC1)S(=O)(=O)N1CCOCC1 | 4.035
16 | c1csc(N2CCCN(Cc3nc(C4CC4)no3)CC2)n1 | -5.415
17 | CCCN(CC1COc2ccccc2O1)C(=O)CCN1C(=O)CCC1=O (stereo not drawn) | 23.62
18 | N#CC1(C(=O)NCCCNc2ccc(C(F)(F)F)cn2)CCCC1 | -0.7429
19 | CC(C)c1nnc2n1CCN(Cc1csc(-c3cnn(C)c3)n1)C2 | -7.082
20 | OCC1(CC2CC2)CCCN(Cc2cnc(C3CCCCC3)nc2)C1 (stereo not drawn) | -2.459
21 | O=C(NCCn1nc(-n2cncn2)ccc1=O)c1ccccc1Br | 41.16
22 | O=C(COCc1ccccc1Cl)N1CCCC(n2ccnc2)C1 (stereo not drawn) | 103.7
23 | Cn1cc(CN2CCC3(C2)CN(Cc2ccsc2)C3)cn1.O=C(O)C(F)(F)F.O=C(O)C(F)(F)F | -10.11
24 | COC(=O)CCC(=O)N1CCC2(CN(Cc3ccccc3F)C2)C1 | 106.8
25 | O=C(c1cccnc1)N1CCCC1C1CCN(Cc2ccccc2)CC1 (stereo not drawn) | -39.09

Row | SMILES | Percent Effect [%]
26 | CCCNC(=O)C(C)n1cc(Br)cn1 (stereo not drawn) | -2.063
27 | Cn1cnnc1C1CCCN(C(=O)NCc2cc[nH]n2)C1 (stereo not drawn) | -3.292
28 | CCOc1cc(CNC(=O)NC2CC=CC2)ccc1OC(F)F | -3.557
29 | CCN(CC)CC[C@H]1CN(C(=O)C2CCC2)CC[C@H]1CC(=O)O | -6.679
30 | COCC(=O)N1CCCn2c(CN3CCCC3)nnc2C1 | 85.92
31 | Cn1ccc(C(=O)N2CCC3(CC2)CC(Nc2cnccn2)CO3)n1 (stereo not drawn) | 103.2
32 | Cc1cccc(C(C)(C)CNc2cn[nH]c(=O)c2Cl)c1 | 26.78
33 | O=C(CN1CCS(=O)(=O)CC1)NC1CCCc2ccccc21 (stereo not drawn) | 8.057
34 | O=C(NCCO)Nc1c(F)cccc1Oc1ccccc1 | 2.837
35 | CC(=O)N1CC(=O)N(c2cccnc2)CC12CCN(Cc1nccs1)C2.O=C(O)C(F)(F)F.O=C(O)C(F)(F)F (stereo not drawn) | -2.554
36 | COc1ccc(C(=O)NS(=O)(=O)c2ccc(CNC(C)=O)s2)cc1 | -0.9731
37 | COCCn1cnnc1CCn1ccnc1-c1ccccc1Cl | -5.954
38 | CNC(=O)[C@@]12CCC3(CCN(C(=O)COC)CC3)[C@@H]1CN(S(C)(=O)=O)C2 | 102.3
39 | CC(=O)N1CCO[C@@H]2CN(S(=O)(=O)c3cccs3)CC[C@@H]2C1 | 114.4
40 | O=C(C1CN(CC2CCOCC2)CC12CCOCC2)N1CCOCC1.O=C(O)C(F)(F)F (stereo not drawn) | 5.554
41 | O=C(CCN1CCCC1c1cccs1)N1CCc2sccc2C1 (stereo not drawn) | 2.808
42 | O=C(O)C(F)(F)F.O=S(=O)(NC[C@]12COC[C@H]1CN(c1ncc(F)cn1)C2)C1CC1 | 7.707
43 | CCCNC(=O)N1CCN(Cc2cc(C)no2)CC1 | 1.77
44 | Cc1cncc(C(=O)N2C[C@@H]3CN(S(C)(=O)=O)CCO[C@@H]3C2)c1.O=C(O)C(F)(F)F | 122.6
45 | CC(C)Cn1c2c(ccc1=O)CC(NC(=O)c1ccsc1)CC2 (stereo not drawn) | -16.59
46 | COc1ncnc2c1CCN(C(=O)NCc1cccnc1)CC2.O=C(O)C(F)(F)F | 5.156
47 | O=C(O)C(F)(F)F.O=C(O)C(F)(F)F.c1cnc(N2CC[C@@H](N3CCOCC3)[C@@H]2Cc2ccncc2)nc1 | -7.245
48 | CCOCC(=O)NCC(Cc1cccc(F)c1)n1cccc1 (stereo not drawn) | 6.887
49 | Cn1ccnc1CN1CCN(Cc2ccncc2)[C@@H]2CS(=O)(=O)C[C@@H]21 | 120.1
50 | COc1ccc(-c2nc(CNC(C)Cn3cccn3)cs2)cc1 (stereo not drawn) | 6.683

Row | SMILES | Percent Effect [%]
51 | Cc1ncc(CC(=O)N2CCC3(CCC(=O)N(C4CC4)C3)CC2)c(=O)[nH]1 | 3.916
52 | CC(C)N1CC(C(=O)NCCc2csc(-c3ccncc3)n2)CC1=O (stereo not drawn) | 2.271
53 | CN(Cc1ccon1)CC1CCOc2ccccc2C1 (stereo not drawn) | -13.25
54 | COC1COC2(CCN(CC3CCOCC3)CC2)C1.O=C(O)C(F)(F)F (stereo not drawn) | 105.7
55 | CN(C)C(=O)[C@@H]1CC[C@@H]2[C@@H](CCN2Cc2nccs2)O1.O=C(O)C(F)(F)F | 98.79
56 | Cc1cc(C)c2c(N3CCC(C(=O)N4CCCC4)CC3)ncnc2n1 | 96.05
57 | Cn1cnn(Cc2c(F)cccc2Br)c1=O | 12.84
58 | CCC(C(=O)NCc1ccncc1)N(c1ccccc1)S(C)(=O)=O (stereo not drawn) | -24.56
59 | COCCN(C)C[C@@H]1CN(C(=O)c2cccc(C(F)(F)F)c2)C[C@@H]1CO | -9.662
60 | CC(C)CCOCCNC(=O)Nc1cc(C(F)(F)F)c[nH]c1=O | -4.49
61 | Cc1csc(C2CCCN(C(=O)c3cnn4ccc(C)nc34)C2)n1 (stereo not drawn) | -3.808
62 | Cc1csc([C@H]2C[C@@H]3CCN(C(=O)c4ccnnc4)C[C@H]3O2)n1 | -2.379
63 | Cn1cc(C2(C)CN(c3ncccc3C#N)CCO2)cn1 (stereo not drawn) | -13.05
64 | Cc1cccc(S(=O)(=O)NC(=O)CN(C)Cc2ccccc2)c1 | -8.063
65 | CN(C)C(=O)N1CC(C(=O)NCC2CC2)C2(CCOCC2)C1 (stereo not drawn) | 105.7
66 | Cc1nn(CC(=O)NCc2cc3n(n2)CCCN(CC(C)C)C3)cc1Cl | -2.88
67 | COc1cc(C(C)=O)ccc1SCC(=O)Nc1ccc(C)cn1 | -18.24
68 | Cc1ccc(-c2nc(CNCCn3cccn3)cs2)o1 | -0.9463
69 | O=C(NCCNc1ncccn1)C1CCCC1 | 120
70 | Cc1ncc2c(n1)CCN(Cc1ncc(C(C)(C)C)o1)C2 | 1.311
71 | CN(Cc1ccon1)C(=O)CN1C(=O)OC(C)(C)C1=O | -6.77
72 | O=C(COC1CCCCC1)N1CCCC(n2ccnc2)C1 (stereo not drawn) | 76.06
73 | Cc1ccc(Sc2ccc(N3CCCC(C(=O)O)C3)nn2)cc1 (stereo not drawn) | -25.21
